High-throughput results: PubChem, several laboratories
Sampled rows, rich in hits. Any-hit rate of the full collection: about 3.7%.
Rce1 inh: blocks yeast Ras-converting enzyme | yeast membranes, quenched prenylated peptide cleavage fluorescence | calls only | AID 2563 | Q03530 | hit rate 0.27% among 290,000;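 active = fall in fluorescence gain of 50% or more versus controls, with final raw signal at or below 3038400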;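 note: plate controls were neutral control wells for no effect and wells lacking membranes for full effect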
Target sequence (Q03530 whole entry, looked up): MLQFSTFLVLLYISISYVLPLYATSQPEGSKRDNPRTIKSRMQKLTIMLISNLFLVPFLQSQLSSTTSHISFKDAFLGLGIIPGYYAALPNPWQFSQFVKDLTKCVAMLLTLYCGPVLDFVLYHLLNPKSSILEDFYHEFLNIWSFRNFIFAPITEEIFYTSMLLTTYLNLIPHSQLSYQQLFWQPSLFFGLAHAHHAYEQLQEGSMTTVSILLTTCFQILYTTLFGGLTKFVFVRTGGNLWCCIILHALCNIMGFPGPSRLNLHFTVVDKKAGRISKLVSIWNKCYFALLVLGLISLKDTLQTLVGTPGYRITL
tim10-1 inh: inhibits growth of tim10-1 mutant yeast | hit rate 2.2% among 330,000 | inhibition, % at 20 µM | S. cerevisiae tim10-1 ts strain growth, BacTiter-Glo, 24 h;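 active = inhibition of at least 40%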;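 note: mutant grown at 25 °C; 0% = DMSO wells with yeast and 100% = wells holding no yeast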
TIM10 inh: inhibits growth of TIM10 yeast strain; hit rate 1.4% among 330,000; inhibition, % at 10 µM; S. cerevisiae TIM10 strain growth, BacTiter-Glo luminescence, 24 h;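 active = inhibition of 40% or more at the single tested concentration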;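 note: wild-type TIM10 isogenic control strain grown at permissive 25 °C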
tim23-1 inh: inhibits growth of tim23-1 mutant yeast | S. cerevisiae tim23-1 growth, BacTiter-Glo luminescence, 24 h | hit rate 1.3% among 330,000 | inhibition, % at 20 µM;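 active = growth inhibition of the mutant yeast at or above 50%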;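 note: temperature-sensitive mutant grown at 25 °C; plate controls were DMSO-treated mutant yeast for no effect and medium wells lacking yeast for full effect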
PfHsp90 yeast 2: reduces growth (ATP signal) of yeast expressing P. falciparum Hsp90; S. cerevisiae expressing PfHsp90, BacTiter-Glo ATP, 48 h; yeast lacking PDR1 and PDR3 efflux regulators; hit rate 0.32% among 310,000; inhibition, % at 9.4 µM; AID 504621;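 active = every replicate shows inhibition above about 80%, whatever the replicate mean, limit read from the data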;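 note: 0% = DMSO neutral controls and 100% = 20 µM radicicol positive controls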
tim10-1 conf: tim10-1 yeast growth inhibition, confirmed. shares compounds with tim10-1 inh. S. cerevisiae tim10-1 ts strain growth, BacTiter-Glo, 24 h. inhibition, % at 20 µM. hit rate 56% among 7,400;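 active = inhibition of yeast growth at or above a set limit in either of two repeat tests at 20 µM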;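 note: tim10-1 mutant grown at permissive 25 °C to find synthetic lethal compounds; 0% = DMSO yeast wells and 100% = medium wells without yeast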
TIM10 conf: confirmation of TIM10 yeast growth inhibitors | shares compounds with TIM10 inh | S. cerevisiae tim10 strain growth, BacTiter-Glo luminescence, 24 h | inhibition, % at 10 µM | hit rate 63% among 4,600;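 active = inhibition of yeast growth at or above a set limit in either of two replicates at 10 µM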;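 note: this counterscreen used the strain with wild-type TIM10; 0% = yeast with DMSO and 100% = medium wells lacking yeast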
tim23-1 confirm: tim23-1 yeast growth inhibition, confirmed. shares compounds with tim23-1 inh. S. cerevisiae tim23-1 growth, BacTiter-Glo luminescence, 24 h. inhibition, % at 20 µM. hit rate 83% among 4,400. AID 463218;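 active = inhibition above about 39% in either of two replicate wells at 20 µM, limit read from the data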;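 note: temperature-sensitive tim23-1 mutant grown at 25 °C; 0% = DMSO wells with yeast and 100% = medium wells without yeast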
Active calls of the source: *; i = inactive; · = not tested or not shown.

SMILES	Rce1 inh	tim10-1 inh	TIM10 inh	tim23-1 inh	PfHsp90 yeast 2	tim10-1 conf	tim23-1 confirm	others
CC(C)[C@H](NC(=O)C1CCCC1)c1nc2ccccc2[nH]1	i	1.2	1.1	10.0	·	·	·
O=C(Nc1ccc(O)cc1)c1ccccc1OCc1ccccc1	i	45.3*	37.2	53.5*	-22.6	29.6	52.9*
CC(C)(C)N=Cc1c(O)ccc2oc3c(c12)CCCC3	i	41.5*	34.3	63.3*	-14.4	33.4*	63.6*
C=CCNC(=S)N/N=C/c1ccc(-c2cc(Cl)ccc2Cl)o1	i	5.6	-6.4	-23.1	-7.5	·	·
COc1ccc(NC(=O)/C(Cl)=C(/Cl)S(=O)Cc2ccc(Cl)cc2)cn1 (stereo not given)	·	49.5*	67.0*	72.6*	106.5*	45.5*	68.0*	TIM10 conf=90.3*
O=C(Nc1ncc(Br)s1)C(Cc1ccccc1)n1cccc1 (stereo not given)	i	63.2*	57.5*	66.7*	39.5	54.4*	53.8*	TIM10 conf=56.7*
C/C(=N\Nc1ccc([N+](=O)[O-])cc1)c1ccc(O)cc1	i	43.6*	23.8	69.9*	-42.4	19.2	54.6*
O=c1c2ccccc2c(-c2ccc(O)cc2)nn1-c1cccc(C(F)(F)F)c1	i	42.4*	53.0*	56.9*	8.3	36.1*	55.5*	TIM10 conf=-6.4
Cc1c2ccccc2c(C)c2c1ccc1ccccc12	·	49.7*	83.7*	76.8*	-1.6	46.8*	80.0*	TIM10 conf=88.0*
Cc1cc(C)nc(N(C#N)CC(=O)c2ccccc2)n1	i	21.5	22.7	7.7	-0.6	·	·
COc1ccccc1C(=O)NNC(=O)C1CCN(C(=O)OC(C)(C)C)CC1	i	1.4	17.0	10.7	7.1	·	·
O=C1c2ccccc2C(=O)C2OC12 (stereo not given)	i	59.3*	33.6	79.3*	·	37.5*	73.7*
CCCCCCCCCCOC(=O)Cn1c(COc2ccc(Cl)cc2)[n+](C)c2ccccc21	i	96.6*	54.9*	91.6*	106.1*	92.4*	90.8*	TIM10 conf=53.6*
N#CCC(=O)N/N=C/c1ccccc1Cl	i	9.2	9.5	19.5	18.3	·	·
COC(=O)c1ccccc1NC(=O)CCS(=O)(=O)c1ccc(Br)s1	i	43.9*	33.4	54.9*	·	44.0*	46.5*
CN(CCc1ccccc1)C(=O)c1cccc(NC(=O)Cc2cccc(NC(=O)C3CCCN(C(=O)C4CC4)C3)c2)c1 (stereo not given)	·	·	·	·	-22.6	·	·
CCOc1ccc(CNS(=O)(=O)c2c(C)nc3sccn3c2=O)cc1OC	i	-16.4	-4.9	-5.3	5.7	·	·
CCOC(=O)c1c(-c2ccccc2)oc2ccc(OCC)cc12	i	18.4	-5.5	-4.6	-2.1	·	·
O=C(/C=C/Sc1ccc(C(F)(F)F)cn1)c1ccccc1	i	41.2*	21.9	60.9*	21.3	50.6*	46.9*
COc1ccc(/C=C/c2ccncc2)cc1OC	·	0.3	-2.9	-2.7	0.7	·	·
N#Cc1cc([N+](=O)[O-])ccc1NC(=O)CSc1n[nH]c(=O)[nH]c1=O	·	-10.8	1.8	-2.5	·	·	·
O=c1[nH]c(-c2ccccn2)cc2ccccc12	i	-31.6	-9.6	19.3	-5.2	·	·
C=C(C)Cn1c(CCCNC(=O)CCC)nc2ccccc21	i	5.5	9.3	9.1	6.0	·	·
CCCc1nnn(S(=O)(=O)c2ccc([N+](=O)[O-])cc2)c1CCC	·	·	·	·	23.9	·	·
COc1cc2c(cc1OC)C(SC)=NC1(CCCC1)C2	·	25.4	9.4	18.9	-12.8	·	·
SMILES	Rce1 inh	tim10-1 inh	TIM10 inh	tim23-1 inh	PfHsp90 yeast 2	tim10-1 conf	tim23-1 confirm	others
Cc1ccc(C)c(NCCC#N)c1	i	6.1	-2.1	3.1	14.9	·	·
O=C(N/N=C/c1coc2ccc(Cl)cc2c1=O)c1ccc(O)cc1	i	49.5*	31.0	84.3*	49.2	-1.0	48.8*
COc1ccc(OC)c2sc(N3CCN(C(=O)c4ccc([N+](=O)[O-])s4)CC3)nc12	i	34.3	-86.8	-53.9	40.9	·	·
O=C(COc1cccc(NC(=O)c2cccs2)c1)c1ccc(F)cc1	i	46.1*	62.0*	52.6*	17.6	40.4*	75.7*	TIM10 conf=-16.0
O=C(NC(=S)NC1CCCCC1)c1ccc(F)cc1	i	42.4*	33.9	69.3*	2.4	31.7*	56.4*
COC(=O)c1sc(Nc2ccccc2)nc1C	i	33.1	14.3	37.8	13.6	·	·
O=C(c1ccc(CS(=O)(=O)Cc2ccccc2)cc1)N1CCCCC1	i	-14.7	-6.7	6.0	-2.7	·	·
CC12CCC(C(=O)N(CSC(=S)N/N=C\c3ccccc3Cl)C1=O)C2(C)C (stereo not given)	i	40.5*	57.0*	58.6*	-7.8	22.8	41.4*	TIM10 conf=-22.8
Cc1ccccc1C(=O)O/N=C(\N)Cc1cccs1	i	67.2*	89.5*	77.4*	-32.8	69.7*	80.5*	TIM10 conf=69.5*
Cc1cccc(/C(N)=N/OC(=O)c2ccco2)c1	i	41.5*	26.5	59.3*	-2.6	31.8*	43.2*
CC1C/C(=C/c2ccco2)C(=O)/C(=C/c2ccco2)C1 (stereo not given)	i	54.1*	34.2	53.9*	·	32.2*	43.1*
Cc1ccc(-c2cc(-c3ccccc3[N+](=O)[O-])[nH]n2)c(O)c1	i	51.5*	43.6*	59.9*	-8.8	41.8*	66.5*	TIM10 conf=31.1*
Cc1cc(C)c2c(=O)n(CC(=O)N3CCC(Cc4ccccc4)CC3)sc2n1	i	-68.8	9.9	20.4	·	·	·
O=S(=O)(NCCSCc1ccc(Cl)c(Cl)c1)c1ccc2c(c1)OCCO2	i	46.7*	52.5*	54.8*	-21.4	33.1*	49.3*	TIM10 conf=35.6*
COc1ccccc1NC(=S)NC(=O)CCc1ccccc1	·	31.1	27.6	45.7	6.6	·	·
COc1ccc2cc3cc(C(=O)N4CCN(c5ccccn5)CC4)oc3nc2c1	i	43.8*	55.1*	54.0*	-23.1	27.2	-2.1	TIM10 conf=58.8*
COc1cc(C(=O)N/N=C/c2coc3ccc(Cl)cc3c2=O)ccc1O	i	52.0*	34.7	80.8*	15.7	7.9	48.6*
COCCn1c(=S)[nH]c2cc(C(=O)N3CCCC(C)C3)ccc2c1=O (stereo not given)	i	5.6	4.1	-0.4	5.6	·	·
N#CC(C#N)=Cc1cc2ccccc2nc1N1CCCCC1	i	53.0*	40.7*	78.0*	-43.5	41.8*	71.2*	TIM10 conf=13.4
Cc1c(Br)c([N+](=O)[O-])nn1CC(=O)N1CCCc2ccccc21	i	0.7	16.8	4.3	14.4	·	·
